Screening data as filed in PubChem.
Pf growth 48h = Primary qHTS for delayed death inhibitors of the malarial parasite plastid, 48 hour incubation. P. falciparum luciferase growth in erythrocytes, 48 h. Potency, µM (titrated, usually from 28.7 µM), for inactives: at the top dose activity change, negative = inhibition, most hits filed as inhibitors. 5.9% of 310,000 active. AID 504832, 2011; further: on the % scale 0 is the no-effect control and ±100 the full control effect
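Growth was read as firefly luciferase luminescence after a 48 h, 37 C, 5% CO2 exposure of compounds to reporter-bearing P. falciparum cultures (0.1% parasitemia, 2% hematocrit final) in Albumax-supplemented RPMI 1640.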
AmpC no deterg = qHTS Inhibitors of AmpC Beta-Lactamase (assay without detergent); AmpC nitrocefin hydrolysis, absorbance 480 nm, 0.0001% Triton; Potency, µM (titrated, usually from 57.1 µM), for the others: top-dose activity change, negative = inhibition, most hits filed as inhibitors; 0.52% of 330,000 active;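 further: plate controls were no compound for no effect and no enzyme for full effect; nearly all actives have a fitted effect of over 20% in size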
Target sequence (P00811 whole entry, looked up): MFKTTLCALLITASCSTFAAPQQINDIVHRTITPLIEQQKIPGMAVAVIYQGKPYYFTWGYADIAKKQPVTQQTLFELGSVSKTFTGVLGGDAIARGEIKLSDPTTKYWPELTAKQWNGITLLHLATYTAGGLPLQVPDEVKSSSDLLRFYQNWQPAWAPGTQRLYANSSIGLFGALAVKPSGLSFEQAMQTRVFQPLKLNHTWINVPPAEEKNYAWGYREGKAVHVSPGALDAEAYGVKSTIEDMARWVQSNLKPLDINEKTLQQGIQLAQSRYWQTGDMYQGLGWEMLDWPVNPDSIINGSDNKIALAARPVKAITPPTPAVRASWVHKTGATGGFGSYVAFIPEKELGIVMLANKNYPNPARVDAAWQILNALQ
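20 mM phosphate pH 7.0 + 0.01% (detergent screen) or 0.0001% Triton X-100; 5.3 nM AmpC reagent; cpd preinc 15 min RT; nitrocefin (800 uM stock) to start; A480 q20 s × 4 min; Activity was normalised to no-enzyme and no-compound control wells.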
Sm TGR block = qHTS Assay for the Inhibitors of Schistosoma Mansoni Peroxiredoxins | Schistosoma mansoni thioredoxin glutathione reductase (TGR), Q962Y6 | purified TGR, DTNB reduction, TNB absorbance 405 nm | Potency, µM (titrated, usually from 114 µM), for the others: top-dose activity change, negative = inhibition, actives largely listed as inhibitors | 3% of 360,000 active | AID 485364, 2010; further: on the % scale 0 is the no-effect control and ±100 the full control effect; nearly all actives have a fitted effect of over 60% in size
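Kinetic colorimetric format: TGR-catalysed, NADPH-driven DTNB reduction monitored via TNB absorbance. Enzyme dispensed at 20 nM; compound exposure 15 min at room temperature before reaction start.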
AmpC inh detg = qHTS Inhibitors of AmpC Beta-Lactamase (assay with detergent) | P00811 | AmpC hydrolysis of nitrocefin, absorbance 480 nm, 0.01% Triton | Potency, µM (titrated, usually from 114 µM), for inactives: at the top dose activity change, negative = inhibition, actives largely listed as inhibitors | 0.041% of 370,000 active | AID 485294, 2010;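 further: 0% = no-compound wells and -100% = no-enzyme wells; nearly all actives have a fitted effect of over 25% in size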
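20 mM phosphate pH 7.0 + 0.01% (detergent screen) or 0.0001% Triton X-100; 5.3 nM AmpC reagent; cpd preinc 15 min RT; nitrocefin (800 uM stock) to start; A480 q20 s × 4 min; Activity was normalised to no-enzyme and no-compound control wells.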
Pf growth 96h = Primary qHTS for delayed death inhibitors of the malarial parasite plastid, 96 hour incubation. P. falciparum luciferase reporter growth, 96 h. Potency, µM (series often up to 28.7 µM), inactives show at the top dose activity change, negative = inhibition, usual class: inhibitors. 6.9% of 320,000 active. AID 504834, 2011; further: on the % scale 0 is the no-effect control and ±100 the full control effect
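Luminescence readout: decreased luciferase signal marks inhibited growth of reporter-expressing P. falciparum in infected red cells (2% hematocrit, 0.05% parasitemia final), exposed to compound two generations (96 h, 37 C, 5% CO2).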
SARS PLpro yeast = qHTS of Yeast-based Assay for SARS-CoV PLP | S. cerevisiae expressing SARS-CoV PLpro, growth rescue | 0.19% of 330,000 active | Potency, µM (series often up to 32.9 µM), inactives show at the highest dose activity, positive = growth rescue, actives largely listed as activators; calls by dose curve; further: 0% is about no effect; nearly all actives have a fitted effect of over 55% in size
Numbers without * were called inactive; ? = inconclusive; nt = not tested or not shown; [ ] = dose if it differs, or a comment. Rows were chosen to be rich in hits. Some 12% of all compounds tested hit in one or more screens of this group. Unless noted, the call rests on the fitted dose curve; in most records, active means well fitted curve in the direction sought with a large enough effect; inconclusive means small, poorly fitted or top-dose-only effect, or another doubt; inactive means no such curve, though single readings can be large; an effect the other way counts as inactive or inconclusive. Potency means the concentration at half of the fitted maximal effect.

SMILES	Pf growth 48h	AmpC no deterg	Sm TGR block	AmpC inh detg	Pf growth 96h	SARS PLpro yeast
CCOC(=O)c1c(S(=O)(=O)N2CCC(C(=O)NCc3cccc(C)c3)CC2)c(C)n(C)c1C	nt	nt	-8.3%	1.1%	nt	nt
O=C1C2CCCCN2C(=O)N1CCCCN1CCN(c2ccccc2Oc2ccccc2)CC1 (configuration not stated)	?	179.0%	-28.8%	1.1%	?	17.1%
CCOc1ccc(/C=C(\C#N)C(=O)Nc2sc3c(c2C(=O)OC)CCC3)cc1OC	nt	nt	6.7%	15.2%	nt	nt
CCOC(=O)Oc1ccc(/C=C2\N=C(C)OC2=O)cc1	28.4%	-12.3%	12.6µM*	0.3%	9.8%	1.4%
COc1ccc(CCn2c(C)ccc2C)cc1OC	5.22µM*	50.9%	?	?	8.28µM*	-13.2%
COc1cc(OC)c(OC)cc1/C=N/Nc1nc2ccccc2[nH]1	1.04µM*	-14.6%	12.2%	7.3%	1.85µM*	0.2%
CCOC(=O)Cc1csc(SCc2nc3ccccc3c(=O)[nH]2)n1	-12.3%	-34.6%	0.9%	-10.9%	-21.1%	1.5%
Cn1c(=O)c(C(=O)NNC(=O)c2ccccc2Br)c(O)c2ccccc21	6.5%	-41.0%	-3.5%	-3.5%	2.08µM*	1.3%
CCN(Cc1ccccc1)Cc1c(O)ccc2c(=O)c(-c3ccccc3Cl)coc12	nt	nt	-20.1%	-1.1%	nt	nt
CC(C)OCCCNC(=O)c1cc2c(-c3ccc(Cl)cc3)nn(C)c2s1	nt	nt	2.2%	5.5%	nt	nt
C=CCN1C(=O)/C(=c2\sc3nc(=O)c(Cc4ccccc4)nn3c2=O)c2ccccc21	-0.3%	?	1.41µM*	-2.0%	-7.0%	1.4%
O=C(CSc1nnc(-c2ccncc2)n1Cc1ccccc1)NC1CCCCC1	-10.5%	4.5%	7.1%	-14.3%	-17.5%	1.0%
COc1ccc(S(=O)(=O)N(CC(=O)Nc2cc(C)cc(C)c2)c2ccc(Cl)cc2)cc1	nt	nt	-5.3%	-3.4%	nt	nt
COc1ccc2c(CSc3nc4nc(C)cc(C)n4n3)cc(=O)oc2c1	13.1µM*	48.0%	0.4%	-9.8%	7.7%	4.8%
C=CCn1c(O)c(N=NC(=S)Nc2ccccc2F)c2ccccc21	?	?	4.5%	-0.9%	-11.5%	-1.9%
O=C(c1ccccc1F)c1cn(Cc2ccc(F)cc2)c2ccccc12	-5.0%	-51.6%	-4.6%	-14.5%	7.38µM*	7.3%
Cc1cc(O)c(C(C[N+](=O)[O-])c2ccc(Cl)cc2Cl)c(=O)o1 (configuration not stated)	-6.7%	-29.3%	50.1µM*	0.2%	nt	-15.0%
COCCNC(=O)CSc1nc(-c2ccc(C)cc2)[nH]c1-c1ccc(OC)cc1	nt	nt	8.1%	12.3%	nt	nt
O=C(CCCN1C(=O)c2cccc3cccc(c23)C1=O)NC1CCS(=O)(=O)C1 (configuration not stated)	?	0.3%	20.0%	0.7%	11.7µM*	-0.1%
Cc1ccccc1-n1nnnc1SCc1csc(-c2ccccc2)n1	nt	-29.1%	13.4%[11.4 µM]	-13.9%	9.28µM*	-2.3%
O=C(C1=C[C@H](c2ccc3c(c2)OCO3)C[C@H](OCc2ccc(CO)cc2)O1)N1CCCCCCC1	?	35.3%	-15.0%	-6.2%	?	-1.2%
CCC1C/C(=C/c2ccco2)C(=O)/C(=C/c2ccco2)C1 (configuration not stated)	-10.8%	-37.3%	20µM*	?	9.28µM*	-24.5%
Cc1ccc(C(=O)NC(=S)Nc2ccc(S(=O)(=O)N3CCN(C)CC3)cc2)cc1	?	75.2%	28.2µM*	?	?	1.2%
CC(C)(CSc1ncccn1)NS(=O)(=O)c1ccccc1	-4.5%	-20.9%	0.0%	2.2%	10.0%	0.4%
CC(=O)Nc1ccc(S(=O)(=O)Nc2cccc(-c3ccc4nncn4n3)c2)cc1	-25.9%	8.6%	5.1%	-13.9%	2.08µM*	4.1%
SMILES	Pf growth 48h	AmpC no deterg	Sm TGR block	AmpC inh detg	Pf growth 96h	SARS PLpro yeast
CCc1ccccc1-n1c(C)nc2cc(C(=O)NCCc3ccc(Cl)cc3)ccc21	nt	nt	-4.8%	0.8%	nt	nt
O=C(Nc1ccc(C(F)(F)F)cc1Cl)c1ccc(Cn2cc(Br)cn2)o1	6.5%	nt	44.7µM*	3.1%	?	nt
Nc1nnc(SCC(=O)Nc2cccc(F)c2)s1	nt	nt	2.4%	5.5%	nt	nt
CN(Cc1cnc2nc(N)nc(N)c2n1)c1ccc(C(=O)N[C@@H](CCC(=O)O)C(=O)O)cc1	0.0426µM*	nt	nt	nt	1.69µM*	nt
COc1ccccc1NC(=O)c1ccc(NC(=O)CSc2nnnn2C)cc1	?	-19.3%	5.62µM*	-12.9%	0.9%	1.3%
COC(=O)c1ccc([C@@H]2Nc3c(cccc3C(F)(F)F)[C@@H]3C=CC[C@@H]32)cc1	nt	nt	2.2%	8.5%	nt	nt
COc1cc(NC(=O)CN(C)CCOc2ccccc2)c(C)cc1[N+](=O)[O-]	11.7µM*	114.9%	-35.8%	-3.5%	?	1.4%
COc1ccc(-c2cc(C)no2)cc1S(=O)(=O)NCc1ccc(OC(C)C)cc1	22.5%	4.6%	8.1%	1.5%	10.4µM*	-0.4%
COCc1c(C(=O)N(C)Cc2ccccc2N2CCCC2)oc2ccccc12	?	53.6%	0.2%	-8.0%	9.28µM*	2.1%
COCCCNCCOCCOc1ccccc1-c1ccccc1	-8.3%	67.8%	1.3%	2.5%	?	-12.0%
CCc1ccc(NC(=O)CN2C(C(=O)OC)=C(c3ccccc3)c3ccccc3S2(=O)=O)cc1	nt	nt	12.5%	13.1%	nt	nt
Cc1cc(C)c2c(c1)[C@@H]1C=CC[C@@H]1[C@H](c1ccc(S(=O)(=O)N3CCOCC3)cc1)N2	10.4µM*	13.4%	2.82µM*	-13.2%	7.7%	-12.9%
CCOC(=O)c1c(NC(=O)/C=C/c2ccc(C(C)C)cc2)sc2c1CCC2	nt	nt	-0.1%	-1.2%	nt	nt
CC1CCc2c(C(=O)Oc3cccc(-n4cnnn4)c3)csc2C1 (configuration not stated)	5.86µM*	1.4%	8.2%	?	?	-11.0%
COC(=O)CCC[N+](C)(C)C	?	nt	nt	nt	10.7µM*	nt
COC(=O)[C@]1(C)N[C@H](CN(C)S(=O)(=O)c2ccc(OC(F)(F)F)cc2)[C@@H]2C(=O)N(Cc3ccccc3)C(=O)[C@@H]21	nt	340.5%	nt	nt	nt	-1.1%
